# Test results from the supplement of paper PMC10849652.
# About 8,800 targets were measured; listed, in parts, are those with a hit and a random draw of the rest. About 0.5% of all pairs of compound and target were hits. Values without a mark were called inactive.
# Columns and labels:
# Assay in all cases: log2 fold change, soluble protein after heating vs DMSO (PISA); higher = thermal stabilisation; K562 lysate, 10 uM; active = over 0.2 and 3.5 SD of the protein, either way, in both replicates (recomputed)
# alvocidib = compound: CN1CC[C@H](c2c(O)cc(O)c3c(=O)cc(-c4ccccc4Cl)oc23)[C@H](O)C1 [alvocidib]
# In short: (§1)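 Thermal stability, expressed as log-two fold change relative to solvent controls, is given from duplicates. Crude K562 extract in PBS pH 7.4 with 1 mM MgCl2, at 1 mg/mL protein, was treated with 10 μM compound for 30 min and heated in aliquots for 3 min across 48°C-58°C. After pooling, adjustment to 0.5% NP-40 at 4°C and centrifugation at 21,000xg for 90 min, supernatant protein was measured by TMTpro 16plex LC-MS/MS with channel sums equalised.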
# Tubastatin A = compound: CN1CCc2c(c3ccccc3n2Cc2ccc(C(=O)NO)cc2)C1 [Tubastatin A]
# In short: as §1
# [1] = compound: CNC(=O)C1=CC=CC=C1NC2=NC(=NC=C2Cl)NC3=C(C=C(C=C3)N4CCOCC4)OC
# In short: as §1
# defactinib = compound: CNC(=O)c1ccc(Nc2ncc(C(F)(F)F)c(NCc3nccnc3N(C)S(C)(=O)=O)n2)cc1 [defactinib]
# In short: as §1
# [2] = compound: CNc1nc(-c2ccc3c(N)n[nH]c3c2)cc(N2C[C@@H](C(=O)NC3CCCCC3)CC[C@H]2C)n1
# In short: as §1
# encorafenib = compound: COC(=O)N[C@@H](C)CNc1nccc(-c2cn(C(C)C)nc2-c2cc(Cl)cc(NS(C)(=O)=O)c2F)n1 [encorafenib]
# In short: as §1
# [3] = compound: COC(=O)[C@H](CCSC)NC(=O)C1=C(C=C(C=C1)NC[C@H](CS)N)C2=CC=CC=C2
# In short: as §1
# alisertib = compound: COc1cc(Nc2ncc3c(n2)-c2ccc(Cl)cc2C(c2c(F)cccc2OC)=NC3)ccc1C(=O)O [alisertib]
# In short: as §1
# [4] = compound: COc1cc2nc(-c3cc(F)ccc3O)nc(N[C@@H]3CNC[C@H]3C(C)(C)O)c2cc1OC
# In short: as §1
# gefitinib = compound: COc1cc2ncnc(Nc3ccc(F)c(Cl)c3)c2cc1OCCCN1CCOCC1 [gefitinib]
# In short: as §1
# Sequence of UniProt Q9BR61 (Q9BR61 whole entry, looked up): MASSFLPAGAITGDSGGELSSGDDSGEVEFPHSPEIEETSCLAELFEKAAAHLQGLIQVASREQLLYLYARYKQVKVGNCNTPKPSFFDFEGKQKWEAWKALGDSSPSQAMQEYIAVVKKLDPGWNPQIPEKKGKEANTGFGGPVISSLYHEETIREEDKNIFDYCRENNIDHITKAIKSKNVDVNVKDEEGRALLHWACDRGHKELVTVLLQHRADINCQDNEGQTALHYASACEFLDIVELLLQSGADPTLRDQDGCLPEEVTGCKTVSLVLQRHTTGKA
# Sequence of UniProt Q92974 (Q92974 whole entry, looked up): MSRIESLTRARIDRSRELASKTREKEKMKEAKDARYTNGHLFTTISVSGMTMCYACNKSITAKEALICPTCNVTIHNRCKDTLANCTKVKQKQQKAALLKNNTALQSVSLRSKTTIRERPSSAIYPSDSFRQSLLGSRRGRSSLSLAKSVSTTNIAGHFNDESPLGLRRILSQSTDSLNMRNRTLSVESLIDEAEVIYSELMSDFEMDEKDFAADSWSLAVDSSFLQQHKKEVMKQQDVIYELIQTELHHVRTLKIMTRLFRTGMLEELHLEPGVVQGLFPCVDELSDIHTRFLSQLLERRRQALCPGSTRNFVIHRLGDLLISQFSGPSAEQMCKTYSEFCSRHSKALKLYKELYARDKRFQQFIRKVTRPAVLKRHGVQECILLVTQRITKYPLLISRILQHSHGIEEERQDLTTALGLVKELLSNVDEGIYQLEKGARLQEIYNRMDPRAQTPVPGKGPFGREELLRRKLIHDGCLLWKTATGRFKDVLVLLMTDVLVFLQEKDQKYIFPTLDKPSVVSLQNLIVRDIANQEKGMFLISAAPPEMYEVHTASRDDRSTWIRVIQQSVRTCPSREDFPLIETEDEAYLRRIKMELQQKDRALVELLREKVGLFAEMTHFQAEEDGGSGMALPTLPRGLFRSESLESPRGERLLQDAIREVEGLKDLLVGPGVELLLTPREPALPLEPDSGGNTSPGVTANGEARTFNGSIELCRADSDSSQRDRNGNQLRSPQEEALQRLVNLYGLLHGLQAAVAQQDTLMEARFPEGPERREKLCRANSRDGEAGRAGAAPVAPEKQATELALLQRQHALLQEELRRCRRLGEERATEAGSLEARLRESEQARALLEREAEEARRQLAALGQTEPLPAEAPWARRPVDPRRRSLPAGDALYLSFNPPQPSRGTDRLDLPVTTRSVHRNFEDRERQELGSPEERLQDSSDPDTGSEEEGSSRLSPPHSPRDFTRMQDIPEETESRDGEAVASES
# Sequence of UniProt Q6NXT1 (Q6NXT1 whole entry, looked up): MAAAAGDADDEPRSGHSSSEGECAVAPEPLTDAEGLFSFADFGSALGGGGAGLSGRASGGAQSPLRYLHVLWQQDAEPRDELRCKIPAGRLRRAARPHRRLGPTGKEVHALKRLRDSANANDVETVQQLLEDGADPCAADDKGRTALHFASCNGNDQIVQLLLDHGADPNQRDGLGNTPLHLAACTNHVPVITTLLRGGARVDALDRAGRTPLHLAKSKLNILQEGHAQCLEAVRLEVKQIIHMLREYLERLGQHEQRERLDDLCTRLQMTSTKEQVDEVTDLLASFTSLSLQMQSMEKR
# Sequence of UniProt P40616 (P40616 whole entry, looked up): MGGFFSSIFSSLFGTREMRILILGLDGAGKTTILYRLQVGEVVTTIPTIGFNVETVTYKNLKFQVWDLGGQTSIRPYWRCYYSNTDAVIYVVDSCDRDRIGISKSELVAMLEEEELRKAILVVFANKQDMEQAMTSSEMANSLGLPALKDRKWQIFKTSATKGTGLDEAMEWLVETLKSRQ
# Sequence of UniProt P07311 (P07311 whole entry, looked up): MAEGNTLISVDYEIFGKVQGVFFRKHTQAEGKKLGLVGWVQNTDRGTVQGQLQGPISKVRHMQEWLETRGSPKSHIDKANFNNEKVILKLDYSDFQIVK
# Sequence of UniProt Q6NXE6 (Q6NXE6 whole entry, looked up): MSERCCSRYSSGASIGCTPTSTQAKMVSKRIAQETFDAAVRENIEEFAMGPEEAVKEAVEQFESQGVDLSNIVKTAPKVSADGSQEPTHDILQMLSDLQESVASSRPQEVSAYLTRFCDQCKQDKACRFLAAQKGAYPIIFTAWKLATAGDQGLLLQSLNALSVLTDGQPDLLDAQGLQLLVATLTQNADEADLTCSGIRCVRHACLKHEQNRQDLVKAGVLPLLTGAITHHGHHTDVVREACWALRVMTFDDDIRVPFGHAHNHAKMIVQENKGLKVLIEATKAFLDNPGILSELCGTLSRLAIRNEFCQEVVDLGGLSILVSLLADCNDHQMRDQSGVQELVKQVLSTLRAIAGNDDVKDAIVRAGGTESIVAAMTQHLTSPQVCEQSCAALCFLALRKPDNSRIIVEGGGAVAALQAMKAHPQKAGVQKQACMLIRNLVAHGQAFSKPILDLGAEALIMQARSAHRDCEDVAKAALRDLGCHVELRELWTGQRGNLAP
# Sequence of UniProt Q9UJX3 (Q9UJX3 whole entry, looked up): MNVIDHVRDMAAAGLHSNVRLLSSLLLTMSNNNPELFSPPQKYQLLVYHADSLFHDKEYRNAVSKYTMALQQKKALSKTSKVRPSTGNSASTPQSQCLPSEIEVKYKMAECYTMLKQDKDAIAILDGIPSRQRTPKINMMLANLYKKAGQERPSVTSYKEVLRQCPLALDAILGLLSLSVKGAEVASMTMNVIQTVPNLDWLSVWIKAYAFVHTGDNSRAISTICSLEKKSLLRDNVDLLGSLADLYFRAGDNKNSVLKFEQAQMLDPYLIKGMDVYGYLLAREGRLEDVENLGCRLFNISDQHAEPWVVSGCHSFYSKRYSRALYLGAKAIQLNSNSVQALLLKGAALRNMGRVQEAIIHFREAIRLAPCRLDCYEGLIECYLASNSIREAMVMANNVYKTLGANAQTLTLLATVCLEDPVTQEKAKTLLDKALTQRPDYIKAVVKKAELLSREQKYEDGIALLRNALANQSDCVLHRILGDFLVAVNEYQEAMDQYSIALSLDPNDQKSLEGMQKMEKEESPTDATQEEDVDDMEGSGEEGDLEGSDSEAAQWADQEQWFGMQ
# Sequence of UniProt Q8N6T3 (Q8N6T3 whole entry, looked up): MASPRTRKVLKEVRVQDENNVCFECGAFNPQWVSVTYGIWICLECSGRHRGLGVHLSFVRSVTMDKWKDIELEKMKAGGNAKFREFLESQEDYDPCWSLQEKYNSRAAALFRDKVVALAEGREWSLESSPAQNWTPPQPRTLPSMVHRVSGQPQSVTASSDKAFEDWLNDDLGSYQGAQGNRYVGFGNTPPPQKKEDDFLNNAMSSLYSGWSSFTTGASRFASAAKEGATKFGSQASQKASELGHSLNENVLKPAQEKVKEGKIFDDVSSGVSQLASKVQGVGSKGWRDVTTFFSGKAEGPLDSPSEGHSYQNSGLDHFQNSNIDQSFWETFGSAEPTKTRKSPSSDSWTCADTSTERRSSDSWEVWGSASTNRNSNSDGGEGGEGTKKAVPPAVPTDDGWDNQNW
# Sequence of UniProt Q9NXU5 (Q9NXU5 whole entry, looked up): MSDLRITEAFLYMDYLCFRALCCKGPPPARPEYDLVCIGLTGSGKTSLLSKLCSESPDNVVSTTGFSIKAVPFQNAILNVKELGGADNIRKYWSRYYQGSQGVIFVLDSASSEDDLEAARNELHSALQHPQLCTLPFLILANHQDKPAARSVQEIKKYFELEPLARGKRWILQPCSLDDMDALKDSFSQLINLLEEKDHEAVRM
# Sequence of UniProt O43823 (O43823 whole entry, looked up): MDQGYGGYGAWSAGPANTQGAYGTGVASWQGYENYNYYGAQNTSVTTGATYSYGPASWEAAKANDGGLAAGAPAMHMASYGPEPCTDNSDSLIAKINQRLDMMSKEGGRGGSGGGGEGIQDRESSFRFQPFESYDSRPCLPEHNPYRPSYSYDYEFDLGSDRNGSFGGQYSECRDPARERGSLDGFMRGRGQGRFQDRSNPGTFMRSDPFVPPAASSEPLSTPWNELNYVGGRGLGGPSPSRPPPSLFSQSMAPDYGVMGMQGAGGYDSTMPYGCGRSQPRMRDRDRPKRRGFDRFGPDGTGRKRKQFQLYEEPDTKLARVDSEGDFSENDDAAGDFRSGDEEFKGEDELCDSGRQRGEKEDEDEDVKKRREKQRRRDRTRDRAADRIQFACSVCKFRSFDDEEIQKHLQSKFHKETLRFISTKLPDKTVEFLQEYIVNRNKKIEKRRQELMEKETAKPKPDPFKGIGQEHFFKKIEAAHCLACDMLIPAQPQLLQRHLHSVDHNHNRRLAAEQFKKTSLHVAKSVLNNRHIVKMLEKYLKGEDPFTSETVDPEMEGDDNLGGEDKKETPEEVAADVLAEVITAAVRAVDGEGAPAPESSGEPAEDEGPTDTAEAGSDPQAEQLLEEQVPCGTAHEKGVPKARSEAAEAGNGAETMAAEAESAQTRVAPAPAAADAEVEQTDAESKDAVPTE
# Sequence of UniProt P30837 (P30837 whole entry, looked up): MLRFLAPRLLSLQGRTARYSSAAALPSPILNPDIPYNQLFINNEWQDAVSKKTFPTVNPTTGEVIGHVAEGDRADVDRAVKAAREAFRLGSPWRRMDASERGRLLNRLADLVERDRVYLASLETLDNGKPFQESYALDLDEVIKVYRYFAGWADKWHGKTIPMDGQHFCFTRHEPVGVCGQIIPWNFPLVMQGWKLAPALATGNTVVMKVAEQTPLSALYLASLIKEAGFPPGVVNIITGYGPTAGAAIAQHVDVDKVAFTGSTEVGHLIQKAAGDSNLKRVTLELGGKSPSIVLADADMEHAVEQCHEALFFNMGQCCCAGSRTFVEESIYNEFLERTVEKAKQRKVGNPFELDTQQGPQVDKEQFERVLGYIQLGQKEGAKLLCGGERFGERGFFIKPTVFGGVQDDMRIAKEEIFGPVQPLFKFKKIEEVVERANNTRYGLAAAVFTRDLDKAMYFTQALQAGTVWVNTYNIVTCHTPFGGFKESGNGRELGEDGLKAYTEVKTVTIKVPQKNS
# Sequence of UniProt Q96BM9 (Q96BM9 whole entry, looked up): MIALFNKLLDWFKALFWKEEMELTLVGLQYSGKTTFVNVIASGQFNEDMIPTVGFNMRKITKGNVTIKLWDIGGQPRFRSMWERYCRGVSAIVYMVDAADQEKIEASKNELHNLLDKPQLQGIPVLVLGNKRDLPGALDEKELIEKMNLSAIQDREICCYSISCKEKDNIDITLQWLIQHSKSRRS
Target,log2 fold change (alvocidib),log2 fold change (Tubastatin A),log2 fold change [1],log2 fold change (defactinib),log2 fold change [2],log2 fold change (encorafenib),log2 fold change [3],log2 fold change (alisertib),log2 fold change [4],log2 fold change (gefitinib)
ABHD16A (UniProt O95870),0.036,0.066,-0.077,0.009,0.054,-0.074,0.245 (active),-0.029,-0.004,-0.021
ARGLU1 (UniProt Q9NWB6),-0.119,0.018,-0.056,-0.049,0.01,0.012,-0.039,-0.006,0.012,0.006
AKAP11 (UniProt Q9UKA4),0.032,0.026,0.001,0.093,-0.01,-0.03,0.144,-0.022,-0.119,-0.114
ANXA1 (UniProt P04083),-0.025,-0.005,-0.021,-0.007,-0.055,-0.021,0.028,0.001,0.008,-0.012
ALDH1B1 (UniProt P30837),0.168,0.01,0.233 (active),-0.029,0.007,-0.008,0.127,-0.002,0.006,-0.026
ARL8A (UniProt Q96BM9),0.082,0.043,0.06,0.019,0.204,-0.048,-0.03,-0.186,0.027,0.013
ABI1 isoform 9 (UniProt Q8IZP0),-0.096,0.053,0.005,-0.038,0.025,0.003,-0.057,-0.02,0.018,-0.015
ABCF3 (UniProt Q9NUQ8),0.013,-0.172,0.029,-0.01,-0.01,-0.031,0.11,0.004,-0.003,-0.006
ANAPC7 (UniProt Q9UJX3),0.011,-0.1,0.036,0.014,-0.03,0.026,0.002,-0.001,0.005,0.017
ABHD12 isoform 2 (UniProt Q8N2K0),0.02,0.001,0.039,-0.004,0.003,0.046,-0.018,-0.031,-0.03,-0.045
ACYP1 (UniProt P07311),0.084,0.008,-0.002,0.014,-0.018,-0.018,-0.016,0.012,-0.008,0.026
ARL1 (UniProt P40616),-0.017,-0.025,0.079,0.001,0.088,0.111,-0.293 (active),0.081,0.053,0.057
AKAP8 (UniProt O43823),-0.031,-0.038,-0.059,-0.001,-0.073,0.072,-0.098,0.02,0.058,-0.042
ACACA isoform 4 (UniProt Q13085),0.016,-0.115,-0.011,-0.008,-0.02,0.032,-0.16,0.014,0,-0.004
ACBD6 (UniProt Q9BR61),-0.009,-0.15,0.056,-0.005,0.016,-0.003,0.051,-0.006,0.016,-0.022
ARHGEF2 (UniProt Q92974),-0.009,-0.081,0.047,-0.004,0.058,0.07,0.071,0.018,-0.005,0.007
AKT2 (UniProt P31751),0.001,-0.061,0.036,-0.013,-0.064,0.028,0.037,0.003,-0.005,-0.013
ALDH5A1 isoform 2 (UniProt P51649),0.063,0.048,0.007,0.016,-0.02,-0.028,0.077,0.001,0.006,-0.042
ARFGAP1 (UniProt Q8N6T3),-0.001,-0.008,0.105,0.115,0.025,0.355,-0.054,0.245,0.097,0.209
ACAT1 (UniProt P24752),0.018,-0.136,0.001,-0.027,0.05,-0.033,0.04,0,-0.006,-0.06
ARMCX3 (UniProt Q9UH62),0.022,-0.061,-0.018,0.017,0.026,-0.006,0.015,0.055,0.042,-0.053
AMPD3 isoform 4 (UniProt Q01432),0.012,0.027,0.015,0.011,-0.034,-0.013,0.103,0.008,-0.068,0.012
ANKRD54 (UniProt Q6NXT1),-0.019,-0.095,0.121,0.022,0.042,0.082,-0.147,0.006,-0.011,0.002
ARL15 (UniProt Q9NXU5),0.177,-0.002,-0.013,-0.013,-0.021,0.037,-0.211,0.005,0,-0.057
ASPH (UniProt Q12797),-0.012,0.018,-0.01,0.023,-0.006,0.018,-0.047,0.042,-0.025,-0.041
AMDHD2 isoform 3 (UniProt Q9Y303),-0.016,0,0.018,0.014,0.018,-0.028,0.1,0.023,-0.013,0.034
ARMC6 (UniProt Q6NXE6),0,-0.171,0,-0.003,-0.103,0.037,0.234 (active),0.005,-0.014,0.041
